The panel holds about 83,000 compounds, 20% with a hit somewhere; the sample as a whole holds those more often.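 A percent growth of 40 corresponds to 60% growth inhibition; 0 means no net growth; -100 means all cells died. Active threshold: below 10.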 A number with no mark means an inactive call. Activity calls are given as the source filed them.
Experiments:
Assay in all cases: NCI-60 one-dose screen, 48 h (100 = growth as untreated, 0 = no growth, -100 = all killed)
Conditions in all cases: 10 µM unless noted
[1] = test system: HCT-15 colon
[2] = test system: HT29 colon
[3] = test system: SNB-75 CNS
[4] = test system: SNB-19 CNS
[5] = test system: U251 CNS
[6] = test system: PC-3 prostate
[7] = test system: SK-MEL-5 melanoma
[8] = test system: UACC-62 melanoma
[9] = test system: LOX IMVI melanoma
[10] = test system: SK-MEL-28 melanoma

Structure (SMILES)	growth [1]	growth [2]	growth [3]	growth [4]	growth [5]	growth [6]	growth [7]	growth [8]	growth [9]	growth [10]
Cc1ccc(-c2nnc(SCc3ccc(O)c4ncccc34)n2-c2ccccc2)cc1	6.13% (active)	36%	-5.25% (active)	9.09% (active)	-2.5% (active)	5.96% (active)	-28.2% (active)	-27.7% (active)	3.35% (active)	23%
Cc1c(Cl)cccc1S(=O)(=O)Nc1ccc2c(c1)C(=O)N(C1CCC(=O)NC1=O)C2=O (stereo not given)	24%	105%	77.4%	82.9%	95.6%	95.4%	100%	98.4%	122%	97.8%
Cc1nc(-c2ccccc2O)ccc1C(=O)N=Nc1c(O)[nH]c2ccc(Br)cc12	69.9%	112%	93.7%	101%	103%	88.2%	96.9%	91.6%	107%	101%
N#Cc1c(NC(=O)c2cccc(C(F)(F)F)c2F)sc2c1CCC(=O)C2	-49.6% (active)	4.38% (active)	-66.3% (active)	15.4%	0.119% (active)	-43.9% (active)	-91.1% (active)	-56.6% (active)	-8.55% (active)	-71.8% (active)
CCN1CCN(Cc2cn(-c3ccc(S(N)(=O)=O)cc3)nn2)CC1	104%	102%	95.6%	105%	109%	97.8%	103%	98.1%	102%	116%
O=C(Nc1cccc(C(F)(F)F)c1)c1cc(-c2ccc(F)cc2F)ccc1O	8.57% (active)	74.1%	-0.914% (active)	11.4%	10.4%	7.15% (active)	-66% (active)	2.01% (active)	0.316% (active)	24.6%
Cn1ccnc1C(=O)/C=C/c1ccc(NC(=O)c2ccc(F)cc2)cc1	16.9%	7.13% (active)	46.9%	28.1%	23.3%	27.6%	68.2%	49.9%	6.38% (active)	90.9%
CC1(COc2ccc3ncc(C#Cc4cncc(C(=O)Nc5cccc(C(F)(F)F)c5)c4)n3n2)COC1	86.1%	82.1%	63%	82.8%	91.3%	95.5%	79.4%	72.9%	65.6%	86.8%
Cc1ccc(-n2cc(/C=N/NC(=O)c3nc(N)n[nH]3)c(-c3ccc(S(C)(=O)=O)cc3)n2)cc1	86.4%	105%	92.2%	97.4%	101%	96.8%	103%	88.5%	90.2%	101%
N#C/C(=C\c1ccc(-c2ccc(Cl)cc2Cl)o1)c1ccc(F)cc1	94.5%	96.4%	77.6%	96.7%	98.5%	87.8%	95.7%	71.2%	87.6%	102%
Nc1nc(Nc2ccccc2SSc2ccccc2Nc2nc(N)nc(-c3cccc(Br)c3)n2)nc(-c2cccc(Br)c2)n1	50.8%	108%	53.9%	25.4%	-43.9% (active)	34.7%	91.2%	88.3%	-62.1% (active)	98.9%
COC(=O)c1ccc(NC2=C/C(=N/S(=O)(=O)c3ccc(C(=O)O)cc3)c3ccccc3C2=O)cc1	61.7%	112%	172%	88.6%	2.7% (active)	16.6%	-35.6% (active)	-24.1% (active)	-65% (active)	-32.6% (active)
COc1cc2oc(-c3cccc(N)c3)cc(=O)c2c(OC)c1OC	101%	109%	97.8%	97.8%	103%	98.7%	98.8%	93.5%	111%	108%
CC(=O)Nc1cccc(Nc2nc(N[C@@H](C)c3ccccc3)c3ccccc3n2)c1	10.4%	4.28% (active)	-19.3% (active)	20.6%	14.3%	21.3%	-5.52% (active)	28.6%	-70.2% (active)	42.3%
Cc1ccc(-c2cc3nc(C(Cl)Cl)nc(-c4cccs4)n3n2)cc1	61.7%	39.2%	110%	63.8%	39.4%	66.5%	96.8%	78.9%	96.2%	87.4%
COC(=O)c1[nH]nc2c1C1(C(=O)c3cccc4cccc1c34)C(C#N)=C(N)O2 (stereo not given)	99.4%	105%	80.4%	97.2%	105%	83.9%	98.6%	91.8%	97.7%	112%
COc1ccc(C2CC(c3cccc(Nc4nc(Cl)nc5cc(OC)c(OC)cc45)c3)=Nc3c(N)nc(N)nc3N2)cc1 (stereo not given)	34.5%	57.8%	94.5%	70.1%	16.9%	62.7%	72.1%	95.6%	54.2%	101%
COc1cc(OC)c(S(N)(=O)=O)cc1C(=O)/C=C/c1ccc(Cl)cc1	-41.6% (active)	6.08% (active)	27.1%	15.8%	3.73% (active)	28.2%	5.34% (active)	18.6%	-50.4% (active)	30.5%
CCOC(=O)c1c(Nc2ccccc2)nn2c(-c3cccs3)ccnc12	53.8%	80.3%	88.8%	98.2%	88.6%	81%	70.9%	84.6%	73.7%	90.7%
Nc1ccccc1NC(=O)c1ccc(NC(=O)C/C=C/c2cccnc2)cc1	30.2%	18.1%	44.6%	39.4%	21.5%	36.9%	12.3%	15%	20.3%	0.0488% (active)
COc1cc2oc(-c3cccc(C(=O)N[C@@H](CC(C)C)C(=O)OC(C)(C)C)c3)cc(=O)c2c(OC)c1OC	36.9%	83.7%	80.9%	78.3%	76.1%	58.4%	74.1%	51.6%	46.5%	95.9%
C=CCn1c(SCC(=O)Nc2ccc(C(=O)/C=C/c3cccc([N+](=O)[O-])c3)cc2)nnc1-c1c[nH]c2ccccc12	91.7%	98.4%	97%	89.4%	94.4%	77.8%	59.5%	66.9%	31.1%	95.4%
Cc1ccc(NC(=O)c2ccc(CN3CCN(C)CC3)cc2)cc1Oc1ccc(-c2[nH]nc3ncnc(N)c23)cc1	99.4%	12.6%	75.1%	104%	86.8%	84.5%	85.2%	84.3%	66.7%	88.6%
COc1ccc2c(c1)c(-c1cc(N)n3nc(-c4cn(C)c5ccc(OC)cc45)cc3n1)cn2C	29.8%	75.6%	98.2%	107%	-30.9% (active)	88.7%	102%	100%	105%	113%
